The values that follow come from PubChem BioAssay AID652100 (National Center for Advancing Translational Sciences (NCATS), 2013).

Activity calls are given as the source filed them.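 Rule for the calls: active = compounds that bring Gaucher patient macrophage uptake of dying cells up to about normal macrophage levels; inactive = the rest.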

The assay in a line: Extended Characterization of Activators of N370S glucocerebrosidase as a Potential Chaperone Treatment of Gaucher Disease: Efferocytosis Index. The settings on record: Gaucher patient macrophages, apoptotic Jurkat efferocytosis imaging. The text has this: Glucocerebrosidase (GCase) catalyzes the hydrolysis of beta-glucocerebroside (GC) to glucose and ceramide in lysosomes. Mutations in the glucocerebrosidase gene result in Gaucher disease, an autosomal recessive lysosomal storage disorder. Many of the mutations encountered in patients with Gaucher disease are missense alterations that may cause misfolding, decreased stability and/or mistrafficking of this lysosomal protein. […] These inhibitors include iminosugar analogs and other inhibitors that were discovered as part of previous work. However, the enhancement of enzyme activity by the chaperone action of an enzyme inhibitor must be balanced against the direct inhibition of the enzyme. […] In this extended characterization of our probe, we have further characterized the activity of probes in relevant models of Gaucher disease. This assay examine efferocytosis in patient-derived macrophages following compound incubation. NIH Chemical Genomics Center [NCGC] NIH Molecular Libraries Probe Production Centers Network [MLPCN] MLPCN Grant: MH086442 Assay Submitter (PI): Ellen Sidransky, NHGRI
Jurkat T-cells were stained with green cell tracker (Molecular Probes), and apoptosis was induced using UVB radiation for 2 min (BioRad). […] The number of T-cells taken up by macrophages was counted and normalized to the number of cells per field.
Turning to `C#Cc1ccc(NC(=O)c2cnn3c(C)cc(C)nc23)cc1`, the outcome was “active; similar to control”.
